# In PubChem BioAssay (EPA / NIEHS):
# Values joined by “and” are separate entries in the source; they are usually repeats but may differ in a detail not shown here. Equal values may be shown once. Results filed as inconclusive are left out. More than one record can exist for a structure, and the calls need not agree. Active and inactive are the calls of the source. Rule for the calls, unless noted: active = hit-call score of the fitted dose curve at least 0.9, where 1 is the maximum; inactive = score below 0.9.
# Legend:
# [1] = biological target: Glucocorticoid receptor (Homo sapiens) (UniProt P04150); assay: ATG_GR_TRANS: Attagene TRANS-FACTORIAL HepG2 Assay for human Glucocorticoid Receptor (GR) (AID 2282978; active = hit-call score of the fitted dose curve at least 0.9, where 1 is the maximum;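 note: activators score as hits since higher reporter transcript over DMSO is fitted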); settings: HepG2 Attagene TRANS GR reporter, mRNA transcription
# In short: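 Fluorescent capillary-electrophoresis quantitation of reporter mRNA is the readout, taken 24 h after dosing human HepG2 cells carrying transiently transfected GAL4-UAS reporter units activated by chimeric NR-GAL4 fusions; activity scored as induction over DMSO.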
# [2] = biological target: Oxysterols receptor LXR-alpha (Homo sapiens) (UniProt Q13133); assay: ATG_LXRa_TRANS: Attagene TRANS-FACTORIAL HepG2 Assay for human Liver X Receptor alpha (LXRa) (AID 2282980; active = hit-call score of the fitted dose curve at least 0.9, where 1 is the maximum); settings: HepG2 Attagene TRANS reporter, LXRa transactivation
# In short: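 Transfect HepG2 with GAL4-UAS multiplex reporter constructs (TRANS format, chimeric receptor-GAL4); treat 24 h; extract RNA, reverse-transcribe, PCR-amplify, FAM-label, HpaI-digest; resolve fragments by capillary electrophoresis. Upward response vs DMSO.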
# [3] = biological target: Oxysterols receptor LXR-beta (Homo sapiens) (UniProt P55055); assay: ATG_LXRb_TRANS: Attagene TRANS-FACTORIAL HepG2 Assay for human Liver X Receptor beta (LXRb) (AID 2282981; active = hit-call score of the fitted dose curve at least 0.9, where 1 is the maximum); settings: HepG2 Attagene TRANS GAL4-LXRb reporter, mRNA
# In short: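 Liver-derived HepG2 cells transfected with Gal4-responsive reporters were dosed for 24 h. Activation was scored as rise in reporter mRNA, by RT-PCR and capillary electrophoresis, above DMSO baseline.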
# [4] = ATG_M_32_TRANS: Attagene TRANS-FACTORIAL HepG2 Assay for M32 Transcription Factor (Internal Marker) (AID 2282984; active = hit-call score of the fitted dose curve at least 0.9, where 1 is the maximum); settings: HepG2 Attagene TRANS M32 internal marker reporter
# In short: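 Fluorescence-detected mRNA induction, HepG2 liver cells, 24 h after dosing. Multiple GAL4-UAS reporter units introduced by transient transfection; background-control endpoint analysed for gain of signal against DMSO.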
# [5] = biological target: Nuclear receptor subfamily 4 group A member 2 (Homo sapiens) (UniProt P43354); assay: ATG_NURR1_TRANS: Attagene TRANS-FACTORIAL HepG2 Assay for human Nuclear Receptor Related Protein 1 (NURR1) (AID 2282985; active = hit-call score of the fitted dose curve at least 0.9, where 1 is the maximum); settings: HepG2 Attagene TRANS reporter, mRNA readout
# In short: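 Chimeric NR-Gal4 proteins were expressed in human HepG2 cells bearing GAL4-UAS reporter units, and induced reporter mRNA was quantified 24 h post-dosing by RT-PCR and capillary electrophoresis.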
# [6] = biological target: Transcriptional activator Myb (Homo sapiens) (UniProt P10242); assay: ATG_Myb_CIS: Attagene CIS-FACTORIAL HepG2 Assay for human Myeloblastosis (Myb) Proto-Oncogene Transcription Factor (AID 2282986); settings: HepG2 Attagene CIS-FACTORIAL Myb reporter transcription; actives raise or lower the signal
# In short: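 Reporter transcript levels, quantified by fluorescent RT-PCR and capillary electrophoresis, serve as the read-out. Transfected HepG2 cells carrying cis-promoter reporter units are dosed for 24 hours, and curves are fitted bidirectionally against DMSO controls.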
# [7] = biological target: Nuclear respiratory factor 1 (Homo sapiens) (UniProt Q16656); assay: ATG_NRF1_CIS: Attagene CIS-FACTORIAL HepG2 Assay for human Nuclear Respiratory Factor 1 (NRF1) Orphan Gene (AID 2282987); settings: HepG2 NRF1 cis-element reporter, Attagene multiplex; actives raise or lower the signal
# In short: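 Multiplexed cis-reporter assay, HepG2 cells, 24 h treatment. Total RNA → oligo(dT) RT → PCR with reporter-specific primers → 6-FAM primer extension → HpaI cut → CE. Bidirectional fit vs DMSO.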
# [8] = ATG_NFI_CIS: Attagene CIS-FACTORIAL HepG2 Assay for human Nuclear Factor I (NFI) (AID 2282989); settings: HepG2 cis-regulatory reporter, NFI response element transcription; actives raise or lower the signal
# In short: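 HepG2 cells transiently transfected with cis-element-driven multiplexed reporter transcription units, dosed for 24 h. Reporter mRNA quantified by RT-PCR, fluorescent labelling, HpaI digestion and capillary electrophoresis; bidirectional fit versus DMSO baseline.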
# [9] = biological target: Myc proto-oncogene protein (Homo sapiens) (UniProt P01106); assay: ATG_Myc_CIS: Attagene CIS-FACTORIAL HepG2 Assay for human Myelocytomatosis (Myc) Proto-Oncogene Transcription Factor (AID 2282990); settings: HepG2, Attagene cis-reporter transcription factor activity; actives raise or lower the signal
# In short: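 Multiplexed cis-reporter transcription in HepG2 cells after 24 h chemical treatment. Reporter mRNA measured by RT-PCR and capillary electrophoresis fluorescence; activity fitted bidirectionally against DMSO control.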
# [10] = ATG_NF_kB_CIS: Attagene CIS-FACTORIAL HepG2 Assay for human Nuclear Factor Kappa B (NF-kB) (AID 2282991); settings: HepG2 Attagene cis-factorial NF-kB reporter mRNA; actives raise or lower the signal
# In short: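 Transient MRTU transfection of human HepG2 liver cells → 24 h chemical exposure → total RNA, oligo(dT) RT → PCR, 6-FAM primer extension, HpaI digest 2 h 37 C → CE fragment analysis. Bidirectional fitting, DMSO negative control.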
# [11] = ATG_NRF2_ARE_CIS: Attagene CIS-FACTORIAL HepG2 Assay for human Nuclear Factor Erythroid 2 Related Factor 2 (NFR2) response to Antioxidant Response Elements (ARE) (AID 2282992); settings: HepG2 Attagene ARE/NRF2 reporter, transcription factor activity; actives raise or lower the signal
# In short: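 Using transiently transfected HepG2 cells exposed for 24 h, reporter mRNA levels were determined by RT-PCR with fluorescent primer extension and capillary electrophoresis, analysed for gain or loss of signal against DMSO.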
# [12] = ATG_Oct_MLP_CIS: Attagene CIS-FACTORIAL HepG2 Assay for human Octamer-Binding Transcription Factor (Oct) (AID 2282993); settings: HepG2 Attagene cis-factorial Oct reporter, mRNA; actives raise or lower the signal
# In short: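 HepG2 cells transiently transfected with cis-promoter-driven multiplexed reporter transcription units, dosed for 24 h. Reporter mRNA quantified by RT-PCR, fluorescent labelling, HpaI digestion and capillary electrophoresis; bidirectional fits versus DMSO baseline.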
# [13] = ATG_M_06_TRANS: Attagene TRANS-FACTORIAL HepG2 Assay for M06 Transcription Factor (Internal Marker) (AID 2282983; active = hit-call score of the fitted dose curve at least 0.9, where 1 is the maximum); settings: HepG2 Attagene TRANS M06 internal marker reporter
# In short: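 Background control endpoint: reporter mRNA from transiently transfected HepG2 after 24 h dosing, detected by RT-PCR with capillary electrophoresis fluorescence. Analysed for gain versus DMSO.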
# [14] = BSK_3C_TissueFactor: BioMAP Diversity Plus: 3C Assay for Tissue Factor Biomarker Activity (AID 2282997); settings: BioMAP 3C HUVEC, tissue factor biomarker readout; actives raise or lower the signal
# In short: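 After a 24 h chemical exposure of primary human umbilical vein endothelial cells, Tissue Factor levels were quantified by ELISA.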
# [15] = BSK_3C_uPAR: BioMAP Diversity Plus: 3C Assay for Urokinase-type plasminogen activator receptor (uPAR) Biomarker Activity (AID 2282998); settings: BioMAP 3C HUVEC, uPAR biomarker ELISA; actives raise or lower the signal
# In short: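 Human umbilical vein endothelial primary cells were exposed to test chemical for 24 h. Cell-surface uPAR was then quantified by ELISA, and responses were fitted bidirectionally against DMSO as negative control and baseline.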
# [16] = BSK_3C_VCAM1: BioMAP Diversity Plus: 3C Assay for Vascular cell adhesion molecule 1 (VCAM1) Biomarker Activity (AID 2282999); settings: BioMAP 3C HUVEC, VCAM1 ELISA, cytokine-stimulated; actives raise or lower the signal
# In short: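 Vascular primary endothelium (human umbilical vein) was exposed to chemicals and assayed 24 h later. VCAM-1 levels came from ELISA, with DMSO serving as baseline for bidirectional fitting.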
# [17] = BSK_4H_Eotaxin3: BioMAP Diversity Plus: 4H Assay for Eotaxin 3 Biomarker Activity (AID 2283000); settings: primary human endothelial cells (HUVEC); actives raise or lower the signal;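 for outcome: CCL26 protein level quantified by ELISA in parallel with SRB cytotoxicity check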
# In short: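 Chemicals were added to human umbilical vein endothelium cultures, and Eotaxin-3 was quantified by ELISA at 24 h. Values were derived by bidirectional fitting with DMSO serving as negative control and activity baseline.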
# [18] = biological target: Hepatocyte nuclear factor 4-alpha (Homo sapiens) (UniProt P41235); assay: ATG_HNF4a_TRANS: Attagene TRANS-FACTORIAL HepG2 Assay for human Hepatocyte Nuclear Factor 4 alpha (HNF4a) (AID 2282982; active = hit-call score of the fitted dose curve at least 0.9, where 1 is the maximum); settings: HepG2 HNF4a transactivation reporter, mRNA readout
# In short: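 Using HepG2 liver cells transfected with GAL4-UAS reporter units, chemical-induced mRNA increases were assessed after 24 hours. Fluorescent RT-PCR fragments were separated by capillary electrophoresis and compared with DMSO negative controls.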
# Chain of Nuclear respiratory factor 1 (Homo sapiens) (Q16656 whole entry, looked up): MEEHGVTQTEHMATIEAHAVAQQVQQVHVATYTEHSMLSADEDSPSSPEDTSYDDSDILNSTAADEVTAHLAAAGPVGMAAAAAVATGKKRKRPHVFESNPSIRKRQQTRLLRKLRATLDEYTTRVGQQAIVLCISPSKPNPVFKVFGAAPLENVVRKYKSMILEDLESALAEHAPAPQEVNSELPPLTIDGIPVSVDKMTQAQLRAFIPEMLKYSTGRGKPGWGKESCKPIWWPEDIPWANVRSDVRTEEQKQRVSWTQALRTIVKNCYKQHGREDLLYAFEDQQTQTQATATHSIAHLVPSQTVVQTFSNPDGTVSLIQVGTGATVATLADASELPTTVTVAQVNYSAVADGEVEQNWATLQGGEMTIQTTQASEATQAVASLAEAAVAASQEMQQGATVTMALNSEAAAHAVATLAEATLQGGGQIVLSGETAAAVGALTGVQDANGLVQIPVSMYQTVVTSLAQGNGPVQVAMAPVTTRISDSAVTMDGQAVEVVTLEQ
# Chain of Nuclear receptor subfamily 4 group A member 2 (Homo sapiens) (P43354 whole entry, looked up, the tested form may be a part): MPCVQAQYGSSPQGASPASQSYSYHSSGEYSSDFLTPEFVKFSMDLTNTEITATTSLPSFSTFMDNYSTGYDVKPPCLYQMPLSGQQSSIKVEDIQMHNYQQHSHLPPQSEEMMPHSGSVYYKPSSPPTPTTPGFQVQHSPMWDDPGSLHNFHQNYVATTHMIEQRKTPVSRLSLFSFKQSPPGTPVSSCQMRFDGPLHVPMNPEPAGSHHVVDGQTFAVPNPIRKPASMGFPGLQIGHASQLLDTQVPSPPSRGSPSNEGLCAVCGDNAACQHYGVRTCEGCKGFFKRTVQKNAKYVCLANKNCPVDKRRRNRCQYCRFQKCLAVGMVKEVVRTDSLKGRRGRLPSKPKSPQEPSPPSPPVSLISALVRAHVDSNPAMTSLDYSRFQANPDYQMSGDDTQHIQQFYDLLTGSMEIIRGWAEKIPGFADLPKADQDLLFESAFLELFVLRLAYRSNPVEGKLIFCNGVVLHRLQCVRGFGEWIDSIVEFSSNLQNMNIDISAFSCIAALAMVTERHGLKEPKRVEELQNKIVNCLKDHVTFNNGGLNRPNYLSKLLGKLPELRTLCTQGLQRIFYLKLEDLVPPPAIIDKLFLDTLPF
# Chain of Transcriptional activator Myb (Homo sapiens) (P10242 whole entry, looked up): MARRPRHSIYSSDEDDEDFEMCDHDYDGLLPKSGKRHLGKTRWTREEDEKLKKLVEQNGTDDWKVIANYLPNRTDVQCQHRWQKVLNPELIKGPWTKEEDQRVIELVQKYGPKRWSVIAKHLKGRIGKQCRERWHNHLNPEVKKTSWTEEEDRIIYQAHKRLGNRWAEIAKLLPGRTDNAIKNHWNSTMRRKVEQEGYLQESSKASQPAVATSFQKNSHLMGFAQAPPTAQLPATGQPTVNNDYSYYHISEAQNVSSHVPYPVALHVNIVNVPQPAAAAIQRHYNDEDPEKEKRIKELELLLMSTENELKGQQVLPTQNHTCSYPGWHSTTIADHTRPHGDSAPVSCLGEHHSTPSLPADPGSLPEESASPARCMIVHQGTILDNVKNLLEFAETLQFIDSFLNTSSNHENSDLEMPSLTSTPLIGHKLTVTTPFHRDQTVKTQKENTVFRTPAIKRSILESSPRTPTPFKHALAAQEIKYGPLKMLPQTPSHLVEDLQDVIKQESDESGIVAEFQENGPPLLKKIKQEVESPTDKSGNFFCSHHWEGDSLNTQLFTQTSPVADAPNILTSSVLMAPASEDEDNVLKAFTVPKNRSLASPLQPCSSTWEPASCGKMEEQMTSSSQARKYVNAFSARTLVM
# Chain of Oxysterols receptor LXR-alpha (Homo sapiens) (Q13133 whole entry, looked up, the tested form may be a part): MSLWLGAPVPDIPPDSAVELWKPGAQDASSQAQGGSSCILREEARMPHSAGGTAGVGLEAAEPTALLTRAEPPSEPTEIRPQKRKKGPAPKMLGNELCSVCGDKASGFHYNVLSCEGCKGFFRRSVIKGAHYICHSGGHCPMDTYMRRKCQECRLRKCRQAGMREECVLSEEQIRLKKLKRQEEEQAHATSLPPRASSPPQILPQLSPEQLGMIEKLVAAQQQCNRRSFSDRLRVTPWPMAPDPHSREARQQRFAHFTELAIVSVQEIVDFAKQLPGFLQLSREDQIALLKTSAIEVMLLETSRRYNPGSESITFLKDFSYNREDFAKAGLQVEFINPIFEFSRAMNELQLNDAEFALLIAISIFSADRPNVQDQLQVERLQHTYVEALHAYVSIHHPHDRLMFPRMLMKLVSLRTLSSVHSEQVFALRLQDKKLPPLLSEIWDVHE
# Chain of Myc proto-oncogene protein (Homo sapiens) (P01106 whole entry, looked up): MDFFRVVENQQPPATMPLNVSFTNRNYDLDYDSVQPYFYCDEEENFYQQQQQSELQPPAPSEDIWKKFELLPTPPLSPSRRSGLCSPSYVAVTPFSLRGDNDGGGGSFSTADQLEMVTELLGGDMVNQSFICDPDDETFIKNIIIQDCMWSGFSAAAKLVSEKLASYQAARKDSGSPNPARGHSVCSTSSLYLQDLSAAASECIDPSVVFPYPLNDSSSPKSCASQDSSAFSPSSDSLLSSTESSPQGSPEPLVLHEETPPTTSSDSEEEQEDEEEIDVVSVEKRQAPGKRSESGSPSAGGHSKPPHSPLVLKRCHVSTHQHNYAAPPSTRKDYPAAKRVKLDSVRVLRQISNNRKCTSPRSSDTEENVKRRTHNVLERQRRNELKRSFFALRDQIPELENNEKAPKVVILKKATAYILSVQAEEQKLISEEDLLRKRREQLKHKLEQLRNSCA
# Chain of Glucocorticoid receptor (Homo sapiens) (P04150 whole entry, looked up, the tested form may be a part): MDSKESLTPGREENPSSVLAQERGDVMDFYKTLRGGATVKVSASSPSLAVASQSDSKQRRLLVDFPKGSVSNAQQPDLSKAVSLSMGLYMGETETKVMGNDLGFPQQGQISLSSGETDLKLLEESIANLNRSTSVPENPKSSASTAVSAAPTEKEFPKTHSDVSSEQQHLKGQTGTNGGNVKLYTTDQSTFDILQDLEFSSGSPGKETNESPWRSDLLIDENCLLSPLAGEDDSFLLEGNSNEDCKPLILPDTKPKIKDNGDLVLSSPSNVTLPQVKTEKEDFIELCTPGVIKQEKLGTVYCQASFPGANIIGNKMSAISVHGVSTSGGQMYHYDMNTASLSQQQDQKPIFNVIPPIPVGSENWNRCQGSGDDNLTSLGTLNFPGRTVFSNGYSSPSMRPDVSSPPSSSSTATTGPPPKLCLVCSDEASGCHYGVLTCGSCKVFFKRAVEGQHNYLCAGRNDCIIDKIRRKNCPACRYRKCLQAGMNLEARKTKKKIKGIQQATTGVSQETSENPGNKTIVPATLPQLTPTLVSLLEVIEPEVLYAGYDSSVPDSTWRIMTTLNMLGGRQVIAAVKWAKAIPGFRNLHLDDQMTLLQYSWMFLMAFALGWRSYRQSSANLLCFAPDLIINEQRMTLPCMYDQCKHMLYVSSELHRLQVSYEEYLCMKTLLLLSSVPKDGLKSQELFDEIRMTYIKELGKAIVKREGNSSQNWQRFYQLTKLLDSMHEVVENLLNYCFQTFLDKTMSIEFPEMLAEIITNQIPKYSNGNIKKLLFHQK
# Chain of Oxysterols receptor LXR-beta (Homo sapiens) (P55055 whole entry, looked up, the tested form may be a part): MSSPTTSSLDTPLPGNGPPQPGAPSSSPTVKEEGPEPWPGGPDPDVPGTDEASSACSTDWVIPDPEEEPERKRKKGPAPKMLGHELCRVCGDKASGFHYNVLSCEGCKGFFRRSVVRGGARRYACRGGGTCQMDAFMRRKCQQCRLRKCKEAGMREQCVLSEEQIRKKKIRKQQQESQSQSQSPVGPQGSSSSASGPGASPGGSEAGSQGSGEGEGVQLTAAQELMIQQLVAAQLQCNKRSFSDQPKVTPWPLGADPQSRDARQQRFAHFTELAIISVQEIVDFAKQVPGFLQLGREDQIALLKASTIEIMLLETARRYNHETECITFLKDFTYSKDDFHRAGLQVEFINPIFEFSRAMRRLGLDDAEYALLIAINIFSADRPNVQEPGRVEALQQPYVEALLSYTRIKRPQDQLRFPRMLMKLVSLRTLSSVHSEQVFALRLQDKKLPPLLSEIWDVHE
# Chain of Hepatocyte nuclear factor 4-alpha (Homo sapiens) (P41235 whole entry, looked up, the tested form may be a part): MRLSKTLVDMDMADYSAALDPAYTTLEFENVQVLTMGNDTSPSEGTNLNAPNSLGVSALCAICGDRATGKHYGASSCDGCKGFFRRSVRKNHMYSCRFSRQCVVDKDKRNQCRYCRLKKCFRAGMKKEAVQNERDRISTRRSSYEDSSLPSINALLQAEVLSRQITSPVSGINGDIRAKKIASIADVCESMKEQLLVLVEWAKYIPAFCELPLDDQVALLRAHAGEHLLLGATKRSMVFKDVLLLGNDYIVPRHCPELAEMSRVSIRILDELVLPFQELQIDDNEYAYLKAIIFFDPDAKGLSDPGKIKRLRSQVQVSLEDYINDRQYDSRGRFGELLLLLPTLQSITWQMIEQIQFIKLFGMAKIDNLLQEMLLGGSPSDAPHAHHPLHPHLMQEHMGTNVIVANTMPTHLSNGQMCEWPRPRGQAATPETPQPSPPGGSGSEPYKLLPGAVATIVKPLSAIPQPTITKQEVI
structure (smiles),measurement,setting,value
C=CC(C)(CCC=C(C)C)OC(=O)CC(C)C (configuration not stated),outcome,[1],inactive
same,outcome,[2],inactive
same,outcome,[3],inactive
same,outcome,[4],inactive
same,outcome,[5],inactive
same,outcome,[6],inactive
same,outcome,[7],inactive
same,outcome,[8],inactive
same,outcome,[9],inactive
same,outcome,[10],inactive
same,AC50,[11],100 µM (active)
same,outcome,[12],inactive
C=C(C)CCO,outcome,[1],inactive
same,outcome,[2],inactive
same,outcome,[3],inactive
same,outcome,[13],inactive
same,outcome,[4],inactive
same,outcome,[5],inactive
same,outcome,[6],inactive
same,outcome,[7],inactive
same,outcome,[8],inactive
same,outcome,[9],inactive
same,outcome,[10],inactive
same,outcome,[11],inactive
same,outcome,[12],inactive
O=C(c1ccc(O)cc1)c1ccc(O)cc1O,outcome,[1],inactive
same,outcome,[2],inactive
same,outcome,[13],inactive
same,outcome,[4],inactive
same,outcome,[5],inactive
same,outcome,[6],inactive
same,outcome,[8],inactive
same,outcome,[9],inactive
same,outcome,[10],inactive
same,AC50,[11],100 µM (active)
same,outcome,[12],inactive
same,outcome,[14],inactive
same,AC50,[15],15.9 µM (active)
same,outcome,[15],inactive
same,outcome,[16],inactive
same,AC50,[17],13.9 µM (active) and 20 µM (active)
COc1ccc2nc(N)sc2c1,outcome,[1],inactive
same,outcome,[2],inactive
same,outcome,[18],inactive
same,outcome,[13],inactive
same,outcome,[4],inactive
same,outcome,[5],inactive
same,outcome,[6],inactive
same,outcome,[7],inactive
same,outcome,[8],inactive
same,outcome,[9],inactive
same,AC50,[11],13.9 µM (active)
same,outcome,[12],inactive
same,outcome,[14],inactive
same,outcome,[15],inactive
same,outcome,[16],inactive
same,outcome,[17],inactive
